Data on five compounds can be found in PubChem BioAssay (NCI).

About 83,000 compounds went through this panel and 20% of them were active in at least one assay; those are over-represented in the sample as a whole.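 Method: cells in 96-well plates; compound added at one concentration; 48 h incubation; percent growth measured; values under 10 scored active.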 A number with no mark means an inactive call.

The assay relates to MDA-MB-468 breast. As to the kind of experiment: NCI-60 one-dose screen, 48 h (100 = growth as untreated, 0 = no growth, -100 = all killed). Conditions: 10 µM unless noted.
For `NC(=O)CSc1oc(-c2ccccc2)nc1S(=O)(=O)c1ccc(Br)cc1`, the growth is 73.9%.
Then `CN(C)c1nc2c([nH]1)c(=O)n(C)c(=O)n2C`, with 101%; and `COc1ccc(C(=O)/C=C/c2ccc(N3CCCCC3)cc2)cc1OC`, with 61.8%.
For `Cc1ccc(Nc2c(C(N)=O)cnc3ccc(S(=O)(=O)Nc4cc(C)on4)cc23)cc1` the value was 92.4%; for `CN1C(=O)/C(=C/c2ccc(C(=O)Nc3ncc(Cc4cc(Cl)ccc4Cl)s3)cc2)SC1=S`, 44.2%.
